This is part of a sample that, as a whole, favours compounds with a hit. Of some 79,000 tested, about 15% had one in any assay. Unmarked numbers belong to inactive results. Active and inactive are the calls of the source. Rule as the data show it: active = growth inhibition above about 70%; inactive = the rest.
What was measured:
[1] = NCI Yeast Anticancer Drug Screen. Data for the rad50 strain (AID 155);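 also: 0% = growth of vehicle-only cultures of the same strain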; details: S. cerevisiae rad50 strain growth inhibition; at 50.0 µM; stronger effect = higher value
Procedure, shortened: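 Inhibition values express reduced yeast growth in compound-treated cultures relative to vehicle-treated controls.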

[2] = NCI Yeast Anticancer Drug Screen. Data for the mec2-1 strain (AID 157); details: S. cerevisiae mec2-1 strain, at 50.0 µM, stronger effect = higher value
Procedure, shortened: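 Yeast mec2-1 mutant treated with compound. Readout: growth inhibition vs vehicle controls.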

[3] = NCI Yeast Anticancer Drug Screen. Data for the sgs1 mgt1 strain (AID 161);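 also: 0% = growth of cultures given vehicle only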; details: S. cerevisiae sgs1 mgt1 strain, at 50.0 µM, stronger effect = higher value
Procedure, shortened: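 Read-out: growth inhibition vs vehicle controls. Cells: mutant yeast strain deficient in DNA damage repair.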

[4] = NCI Yeast Anticancer Drug Screen. Data for the cln2 rad14 strain (AID 165);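 also: 0% = growth equal to vehicle treated cultures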; details: S. cerevisiae cln2 rad14 strain, at 50.0 µM, stronger effect = higher value
Procedure, shortened: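 cln2 rad14 yeast strain; compound exposure; growth inhibition read vs vehicle controls.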

[5] = NCI Yeast Anticancer Drug Screen. Data for the bub3 strain (AID 167); details: S. cerevisiae bub3 mutant strain, at 50.0 µM, stronger effect = higher value
Procedure, shortened: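 Steps: expose the mutant yeast strain to compound; grow alongside vehicle-treated cultures; measure growth; express inhibition against the vehicle cultures.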

[6] = NCI Yeast Anticancer Drug Screen. Data for the mlh1 rad18 strain (AID 175); details: S. cerevisiae mlh1 rad18 strain growth inhibition; at 50.0 µM; stronger effect = higher value
Procedure, shortened: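 Yeast w/ defined DNA-repair lesions; compound exposure; growth vs vehicle controls → % inhibition.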

SMILES	growth inhibition [1]	growth inhibition [2]	growth inhibition [3]	growth inhibition [4]	growth inhibition [5]	growth inhibition [6]
C1CCN2CC3CONC3C2C1 (stereo unspecified)	-11.3%	-7.5%	2.05%	13.7%	-6.2%	-3.05%
CCCCC1(CCC)C(=O)NC(=O)NC1=O	9.8%	9.5%	1%	13.7%	1%	15.8%
CCC1(CCBr)C(=O)NC(=O)NC1=O	-33.6%	3.35%	11.8%	-34.5%	21.6%	2.3%
CC1(C)CC(N2CCCCC2)=CC(=[N+]2CCCCC2)C1	-6.55%	-2%	22.3%	0.1%	-5.85%	-10.6%
BrCC[N+]12CCCN1CCC2	-7.95%	-31.4%	3.25%	0.2%	-7.05%	-31.3%
S=C1c2ccc(Cl)cc2-n2cnnc2C2CSCN12 (stereo unspecified)	-4.1%	10.8%	7.9%	0.9%	-6.1%	26.4%
CC1N2C3(c4ccccc4)OC(c4ccccc4)(c4ccccc43)C12c1ccccc1 (stereo unspecified)	9.8%	13.2%	4.95%	31.9%	0.8%	4.05%
COc1ccc2nc3ccccc3c(NCCCN(C)CCCl)c2c1	67.8%	56.5%	57.8%	50.5%	-0.5%	66.2%
COc1cccc(/C=N/[N-]C(=O)c2ccncc2)c1[O-].[Mn+2].[OH3+]	9.15%	12.5%	7.35%	9.95%	4.7%	20.6%
O=[N+]([O-])c1cc2n[nH]nc2c2nonc12	1.45%	11.3%	11.4%	-2.05%	27.1%	5.7%
CNCCc1ccc(O)cc1	-9.2%	-1.85%	-0.75%	-23.3%	1.35%	-0.65%
O=C(O)C(=O)O.[NH2-].[NH2-].[Pt+2]	8.3%	-4.9%	0.15%	-5.05%	2.6%	-3.8%
O=C(NC1=NN(Cc2ccccc2)C(=O)C1)c1ccc(S(=O)(=O)F)cc1	-0.35%	-14.9%	19.6%	9.55%	9.8%	11.6%
CCOP(=O)(/C=C/c1cc(OC)ccc1OC)OCC	-0.05%	-12.8%	-32.4%	-24.5%	-29.8%	-26.1%
ClCCN(CCCl)c1ncnc2c1ncn2Cc1ccccc1	2.9%	17.4%	15.6%	-12.6%	-1.95%	-0.4%
O=C(CP(=O)(O)O)c1cccs1	-10.6%	-10.3%	-28%	-10.8%	-17.8%	-18.9%
C#CC1(OC(C)=O)CCC2C3CCC4=CC(=O)CCC4(C)C3CCC21C (stereo unspecified)	32%	6.1%	4.4%	-11.2%	-8.8%	19.7%
CCOP(=O)(OCC)C(N)Cc1c[nH]c2ccccc12 (stereo unspecified)	13.9%	-5.85%	-16.8%	16.4%	11.6%	4.9%
Cc1ccccc1/C(=C/c1ccc([N+](=O)[O-])cc1)C(=O)Nc1ccc(S(=O)(=O)F)cc1	97.1% (active)	95.5% (active)	96.3% (active)	96.3% (active)	96.5% (active)	97.5% (active)
CC/C(=C(/CC)c1ccc(OP(=O)(Cl)N(CCCl)CCCl)cc1)c1ccc(OP(=O)(Cl)N(CCCl)CCCl)cc1 (stereo unspecified)	-2.35%	-18%	-8.3%	-1.9%	-2.45%	37.5%
C#C[C@]1(O)CC[C@H]2[C@@H]3CCC4=C/C(=N/OC(=O)c5cccc6c(=O)c7ccccc7[nH]c56)CC[C@@H]4[C@H]3CC[C@@]21C	1.6%	-4.5%	11.3%	9.7%	-24.9%	-3.55%

SMILES	growth inhibition [1]	growth inhibition [2]	growth inhibition [3]	growth inhibition [4]	growth inhibition [5]	growth inhibition [6]
CC(C)OP(=S)(Oc1ccc(Cl)cc1Cl)OC(C)C	20.9%	-11.7%	31.9%	8.8%	21.2%	8%
CC(Cl)CNC1CCCCC1 (stereo unspecified)	6%	-3.5%	-8.95%	-10.6%	-0.95%	-0.9%
FC1(F)[Se]C2C3CCC(C3)C2C1(F)F (stereo unspecified)	-30.9%	-11.6%	-3.6%	-16.1%	-0.15%	-40.7%
CN1C2CCC1C(O)C(c1ccccc1)C2 (stereo unspecified)	6.15%	9.25%	-0.05%	-11.8%	0.45%	-0.6%
Cc1cc2[nH]c3c(C#N)c(OC(=O)N(C)C)c(-c4ccccc4)c(=O)n3c2cc1C	-8.75%	9.5%	-7.85%	-7.15%	1.9%	1.6%
C#CCN(C)C(=O)N(CC#C)N=O	15.2%	-4.95%	1.75%	-11%	-6.55%	-23.4%
O=[N+]([O-])c1ccc(N=Nc2ccc(N(CCCl)CCCl)cc2)cc1	-4.8%	14.1%	-1.25%	-14.9%	5%	23.5%
O=C(Nc1ccc(S(=O)(=O)F)cc1)/C(=C\c1ccc([N+](=O)[O-])cc1)c1cccc(Cl)c1	12.4%	4.3%	-18.2%	31.4%	-0.7%	11.1%
CCOP(=O)(OCC)N1C(C)C1C (stereo unspecified)	-0.05%	2.8%	17.6%	-8.3%	4.25%	-4.75%
CS(=O)(=O)c1ccc([As](=O)(O)O)cc1	5.7%	0.1%	20.6%	-34.1%	5.2%	-11.8%
O=S(=O)(O)C1CCC(O)C2[N-]CCCC21.O=S(=O)(O)C1CCC(O)C2[N-]CCCC21.[Zn+2] (stereo unspecified)	1.75%	0.9%	6.2%	25.8%	-10.7%	5.05%
Oc1ccc(Br)cc1	1.15%	-18.1%	-14.4%	-14.3%	-15.1%	-6.5%
Cc1cccc(Cl)c1OP(=O)(Oc1c(C)cccc1Cl)Oc1c(C)cccc1Cl	-10.4%	-7.8%	-19.3%	-19.3%	2.25%	-51.4%
CC[CH2][Sn]([Br])([CH2]CC(=O)OC)[CH2]CC(=O)OC	16.5%	4.2%	50.1%	-19.9%	9.85%	12.1%
CP1(=O)CC23CCCCC2(C1)O3 (stereo unspecified)	2%	-29.9%	-3.3%	-44.2%	-15%	-7.9%
CC1(C)OCC(CO)(Nc2nc(N3CC3)nc(N3CC3)n2)CO1	-12.6%	2.9%	3.3%	-38%	5.6%	-2.8%
CC1CN1P(=O)(N1CCc2ccccc21)N1CC1C (stereo unspecified)	-21.8%	-7.9%	-5.6%	-24.7%	5.9%	0.85%
O=C(Nc1cccc(S(=O)(=O)F)c1)/C(=C/c1ccc([N+](=O)[O-])cc1)c1ccccc1	88.5% (active)	86% (active)	86.7% (active)	79.2% (active)	81.2% (active)	88.2% (active)
COc1cc(C2c3cc4c(cc3OC(C)(O)C2C)OCO4)cc(OC)c1OC (stereo unspecified)	8.8%	-1.15%	9.85%	-25.4%	-16.9%	15.2%
[Cl][Pt][Cl].c1ccc([PH+](c2ccccc2)c2ccccc2)cc1.c1ccc([PH+](c2ccccc2)c2ccccc2)cc1	-1.7%	4.75%	-4.95%	-6.6%	-1.6%	-16.9%

— PubChem BioAssay (NCI)
